Laboratory results reported in PubChem BioAssay (NCI).
About 83,000 compounds went through this panel and 20% of them were active in at least one assay; those are over-represented in the sample as a whole.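 The test compound was applied at a single concentration to cells in 96-well plates for 48 hours, and percent growth was recorded.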 A number with no mark means an inactive call. Calls of active or inactive are those of the source. Rule for the calls: active = growth percent below 10; inactive = the rest.

Assays:
Assay in all cases: NCI-60 one-dose screen, 48 h (100 = growth as untreated, 0 = no growth, -100 = all killed)
Conditions in all cases: 10 µM unless noted
OVCAR-5 ovarian = system: OVCAR-5 ovarian
OVCAR-4 ovarian = system: OVCAR-4 ovarian
SK-OV-3 ovarian = system: SK-OV-3 ovarian
IGROV1 ovarian = system: IGROV1 ovarian
OVCAR-3 ovarian = system: OVCAR-3 ovarian
HS 578T breast = system: HS 578T breast
NCI/ADR-RES ovarian = system: NCI/ADR-RES ovarian
T-47D breast = system: T-47D breast
OVCAR-8 ovarian = system: OVCAR-8 ovarian

Cc1nn(-c2ccccc2)c(Cl)c1C(CC(=O)c1ccc(Cl)cc1)CC(=O)c1ccc(Cl)cc1
growth (OVCAR-5 ovarian): 93.8% | growth (OVCAR-4 ovarian): 97.8% | growth (SK-OV-3 ovarian): 91.8% | growth (IGROV1 ovarian): 101% | growth (OVCAR-3 ovarian): 91.7% | growth (HS 578T breast): 97.3% | growth (NCI/ADR-RES ovarian): 90.2% | growth (T-47D breast): 85.8%

O=C(NCCCO)c1cc(Cl)ccc1O
growth (OVCAR-8 ovarian): 17.8% | growth (OVCAR-5 ovarian): 45% | growth (SK-OV-3 ovarian): 40.6% | growth (IGROV1 ovarian): 28.1% | growth (OVCAR-3 ovarian): -14.9% (active) | growth (HS 578T breast): 19.3% | growth (T-47D breast): 30%

COC(=O)[C@]1(CCSC)N[C@H](c2cn(-c3ccccc3)nc2C)[C@@H]2C(=O)N(c3ccccc3)C(=O)[C@@H]21
growth (OVCAR-5 ovarian): 104% | growth (OVCAR-4 ovarian): 106% | growth (SK-OV-3 ovarian): 95.2% | growth (IGROV1 ovarian): 118% | growth (OVCAR-3 ovarian): 98.7% | growth (HS 578T breast): 93.7% | growth (NCI/ADR-RES ovarian): 91% | growth (T-47D breast): 108%

CC(C)(C)c1cc(O)c(O)c(C(C)(C)C)c1
growth (OVCAR-8 ovarian): 39.8% | growth (OVCAR-5 ovarian): 55.3% | growth (SK-OV-3 ovarian): 67% | growth (IGROV1 ovarian): 49.9% | growth (OVCAR-3 ovarian): 20.9% | growth (HS 578T breast): 43.6% | growth (NCI/ADR-RES ovarian): 51.9% | growth (T-47D breast): 12.8%

Cc1nn(-c2ccccc2)c2nc(Cl)c(/C=C/C(=O)c3ccccc3)c(-c3ccccc3)c12
growth (OVCAR-5 ovarian): 103% | growth (OVCAR-4 ovarian): 107% | growth (SK-OV-3 ovarian): 102% | growth (IGROV1 ovarian): 120% | growth (OVCAR-3 ovarian): 116% | growth (HS 578T breast): 95.5% | growth (NCI/ADR-RES ovarian): 105% | growth (T-47D breast): 107%

O=C(NCCc1ccccc1)C1CCC(=O)N1Cc1ccc(Br)cc1 (stereo unspecified)
growth (OVCAR-5 ovarian): 94.4% | growth (OVCAR-4 ovarian): 111% | growth (SK-OV-3 ovarian): 101% | growth (IGROV1 ovarian): 103% | growth (OVCAR-3 ovarian): 116% | growth (HS 578T breast): 113% | growth (NCI/ADR-RES ovarian): 107% | growth (T-47D breast): 106%

CSc1ncc2ncn(C3OC(CO)C(O)C3O)c2n1 (stereo unspecified)
growth (OVCAR-8 ovarian): 138% | growth (OVCAR-5 ovarian): 156% | growth (OVCAR-4 ovarian): 101% | growth (SK-OV-3 ovarian): 104% | growth (HS 578T breast): 95.2% | growth (NCI/ADR-RES ovarian): 143% | growth (T-47D breast): 101%

O=Nc1ccc(O)c(=O)cc1
growth (OVCAR-8 ovarian): 43.8% | growth (OVCAR-5 ovarian): 68.1% | growth (SK-OV-3 ovarian): 108% | growth (IGROV1 ovarian): 18.7% | growth (HS 578T breast): 107% | growth (NCI/ADR-RES ovarian): 38% | growth (T-47D breast): 18.5%

CC(=O)c1cc(C(=O)c2ccc3c(c2)Sc2ccccc2N3)c2c(C)cc(C)cn12
growth (OVCAR-5 ovarian): 39.7% | growth (OVCAR-4 ovarian): 39.8% | growth (SK-OV-3 ovarian): 21% | growth (IGROV1 ovarian): 28.3% | growth (OVCAR-3 ovarian): -26.1% (active) | growth (HS 578T breast): 20.5% | growth (NCI/ADR-RES ovarian): 12.9% | growth (T-47D breast): 48.2%

Cc1nn(-c2ccccc2)c2nc3c(nc12)C(=O)CCC3
growth (OVCAR-5 ovarian): 104% | growth (OVCAR-4 ovarian): 81.4% | growth (SK-OV-3 ovarian): 99.7% | growth (IGROV1 ovarian): 96.6% | growth (OVCAR-3 ovarian): 98.8% | growth (HS 578T breast): 97.1% | growth (NCI/ADR-RES ovarian): 94.8% | growth (T-47D breast): 79.2%

CCN(CC)c1ccc(C(O)C2=CC(=O)c3ccccc3C2=O)cc1 (stereo unspecified)
growth (OVCAR-8 ovarian): -3.87% (active) | growth (OVCAR-5 ovarian): -23.8% (active) | growth (SK-OV-3 ovarian): 73.1% | growth (IGROV1 ovarian): -42.7% (active) | growth (OVCAR-3 ovarian): -77.2% (active) | growth (HS 578T breast): -10.6% (active) | growth (NCI/ADR-RES ovarian): 84.4% | growth (T-47D breast): -60.6% (active)

Cc1nn(-c2ccccc2)c2ncc3c(c12)C(=O)N(Cc1ccccc1)C3=O
growth (OVCAR-5 ovarian): 63.6% | growth (OVCAR-4 ovarian): -57.8% (active) | growth (SK-OV-3 ovarian): 14.7% | growth (IGROV1 ovarian): 14.7% | growth (OVCAR-3 ovarian): 19.2% | growth (HS 578T breast): 22.7% | growth (NCI/ADR-RES ovarian): 42.1% | growth (T-47D breast): 43.4%

N#CCCN(CCO)c1ccccc1
growth (OVCAR-8 ovarian): 102% | growth (OVCAR-5 ovarian): 108% | growth (SK-OV-3 ovarian): 101% | growth (IGROV1 ovarian): 103% | growth (OVCAR-3 ovarian): 105% | growth (HS 578T breast): 102% | growth (NCI/ADR-RES ovarian): 112% | growth (T-47D breast): 92%

Cc1ccc(NC(=O)CSc2nnc3n(Cc4ccccc4)c(=O)c4c(C)c(C(N)=O)sc4n23)cc1
growth (OVCAR-5 ovarian): 75.8% | growth (OVCAR-4 ovarian): -62.3% (active) | growth (SK-OV-3 ovarian): -7.67% (active) | growth (IGROV1 ovarian): 50.8% | growth (OVCAR-3 ovarian): 9.55% (active) | growth (HS 578T breast): 6.99% (active) | growth (NCI/ADR-RES ovarian): 92.8% | growth (T-47D breast): -19.7% (active)

CC1=CC(=O)C(C(C)=Nc2ccccc2Cl)C(=O)O1 (stereo unspecified)
growth (OVCAR-8 ovarian): 96.9% | growth (OVCAR-5 ovarian): 151% | growth (OVCAR-4 ovarian): 99.5% | growth (SK-OV-3 ovarian): 104% | growth (HS 578T breast): 83.6% | growth (NCI/ADR-RES ovarian): 140% | growth (T-47D breast): 105%
